Targets with a hit are over-represented here; the source holds about 8,800 in all. About 0.5% of all pairs of compound and target were hits.
Legend:
Assay in all cases: log2 fold change, soluble protein after heating vs DMSO (PISA); higher = thermal stabilisation; K562 lysate, 10 uM; active = over 0.2 and 3.5 SD of the protein, either way, in both replicates (recomputed)
[1] = compound: CN1CC[C@H](c2c(O)cc(O)c3c(=O)cc(-c4ccccc4Cl)oc23)[C@H](O)C1 [alvocidib]
Summary of the method: (§1)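 Values give the log-two fold change in thermal stability against solvent controls, from duplicates. Crude K562 extract at 1 mg/mL protein, made by dounce homogenisation in PBS pH 7.4 with 1 mM MgCl2, was treated with 10 μM compound for 30 min. After 3 min heating across 48°C-58°C, aliquots were pooled, adjusted to 0.5% NP-40 at 4°C and centrifuged at 21,000xg for 90 min. The supernatant was measured by TMTpro 16plex LC-MS/MS with channel sums equalised.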

[2] = compound: CN1CCc2c(c3ccccc3n2Cc2ccc(C(=O)NO)cc2)C1 [Tubastatin A]
Summary of the method: as §1

[3] = compound: CNC(=O)C1=CC=CC=C1NC2=NC(=NC=C2Cl)NC3=C(C=C(C=C3)N4CCOCC4)OC
Summary of the method: as §1

[4] = compound: CNC(=O)c1ccc(Nc2ncc(C(F)(F)F)c(NCc3nccnc3N(C)S(C)(=O)=O)n2)cc1 [defactinib]
Summary of the method: as §1

[5] = compound: COC(=O)N[C@@H](C)CNc1nccc(-c2cn(C(C)C)nc2-c2cc(Cl)cc(NS(C)(=O)=O)c2F)n1 [encorafenib]
Summary of the method: as §1

[6] = compound: COC(=O)[C@H](CCSC)NC(=O)C1=C(C=C(C=C1)NC[C@H](CS)N)C2=CC=CC=C2
Summary of the method: as §1

[7] = compound: COc1cc(Nc2ncc3c(n2)-c2ccc(Cl)cc2C(c2c(F)cccc2OC)=NC3)ccc1C(=O)O [alisertib]
Summary of the method: as §1

[8] = compound: COc1cc2nc(-c3cc(F)ccc3O)nc(N[C@@H]3CNC[C@H]3C(C)(C)O)c2cc1OC
Summary of the method: as §1

[9] = compound: COc1cc2ncnc(Nc3ccc(F)c(Cl)c3)c2cc1OCCCN1CCOCC1 [gefitinib]
Summary of the method: as §1

[10] = compound: CS(=O)(=O)CCNCc1ccc(-c2ccc3ncnc(Nc4ccc(OCc5cccc(F)c5)c(Cl)c4)c3c2)o1 [lapatinib]
Summary of the method: as §1

[11] = compound: C[C@H](C1=CC=C(C=C1)C(=O)NC2=C3C=CNC3=NC=C2)N
Summary of the method: as §1

[12] = compound: Cc1cc(Nc2cc(CN3CCOCC3)c3nc(C)c(Cc4ccc(Cl)cc4F)n3n2)n[nH]1 [gandotinib]
Summary of the method: as §1

[13] = compound: Cc1cc(Nc2cc(N3CCN(C)CC3)nc(Sc3ccc(NC(=O)C4CC4)cc3)n2)n[nH]1 [tozasertib]
Summary of the method: as §1

[14] = compound: Cc1cccc(CC(=O)N2CCc3c2ccc(-c2cn(C)c4ncnc(N)c24)c3F)n1
Summary of the method: as §1

[15] = compound: CNc1nc(-c2ccc3c(N)n[nH]c3c2)cc(N2C[C@@H](C(=O)NC3CCCCC3)CC[C@H]2C)n1
Summary of the method: as §1

[16] = compound: C[C@@H](Oc1cc(-c2cnn(C3CCNCC3)c2)cnc1N)c1c(Cl)ccc(F)c1Cl [crizotinib]
Summary of the method: as §1

[17] = compound: C[C@H](Nc1ncnc2nc[nH]c12)c1cc2cccc(Cl)c2c(=O)n1-c1ccccc1 [duvelisib]
Summary of the method: as §1

[18] = compound: Cc1ccc(-n2nc(C(C)(C)C)cc2NC(=O)Nc2ccc(OCCN3CCOCC3)c3ccccc23)cc1 [doramapimod]
Summary of the method: as §1

[19] = compound: CS(=O)(=O)N1CCN(Cc2cc3nc(-c4cccc5[nH]ncc45)nc(N4CCOCC4)c3s2)CC1 [pictilisib]
Summary of the method: as §1

[20] = compound: Cc1ccc(NC(=O)c2ccc(CN3CC[C@H](N(C)C)C3)c(C(F)(F)F)c2)cc1Nc1nccc(-c2cncnc2)n1 [bafetinib]
Summary of the method: as §1

Measured: log2 fold change

PRR4 (UniProt Q16378)
UniProt Q16378, sequence (Q16378 whole entry, looked up): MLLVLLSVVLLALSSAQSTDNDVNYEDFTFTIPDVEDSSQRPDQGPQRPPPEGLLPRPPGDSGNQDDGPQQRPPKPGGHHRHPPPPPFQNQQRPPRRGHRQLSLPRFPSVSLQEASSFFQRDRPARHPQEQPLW
inactive: [1] -0.033 | [2] 0.181 | [3] 0.215 | [4] 0.08 | [5] -0.396 | [6] 0.126 | [7] 0.075 | [8] -0.011 | [9] 0.026 | [10] 0.047 | [11] 0.291 | [12] -0.34 | [13] 0.412 | [14] 0.252

PIAS2 (UniProt O75928)
inactive: [2] -0.092 | [3] 0.006 | [4] -0.348 | [15] -0.002 | [5] 0.006 | [6] -0.041 | [7] -0.021 | [9] -0.091 | [16] -0.045 | [17] 0.075 | [13] 0.048 | [18] -0.007

PICALM (UniProt H0YCY1)
inactive: [3] -0.018

POM121C (UniProt A8CG34)
UniProt A8CG34, sequence (A8CG34 whole entry, looked up): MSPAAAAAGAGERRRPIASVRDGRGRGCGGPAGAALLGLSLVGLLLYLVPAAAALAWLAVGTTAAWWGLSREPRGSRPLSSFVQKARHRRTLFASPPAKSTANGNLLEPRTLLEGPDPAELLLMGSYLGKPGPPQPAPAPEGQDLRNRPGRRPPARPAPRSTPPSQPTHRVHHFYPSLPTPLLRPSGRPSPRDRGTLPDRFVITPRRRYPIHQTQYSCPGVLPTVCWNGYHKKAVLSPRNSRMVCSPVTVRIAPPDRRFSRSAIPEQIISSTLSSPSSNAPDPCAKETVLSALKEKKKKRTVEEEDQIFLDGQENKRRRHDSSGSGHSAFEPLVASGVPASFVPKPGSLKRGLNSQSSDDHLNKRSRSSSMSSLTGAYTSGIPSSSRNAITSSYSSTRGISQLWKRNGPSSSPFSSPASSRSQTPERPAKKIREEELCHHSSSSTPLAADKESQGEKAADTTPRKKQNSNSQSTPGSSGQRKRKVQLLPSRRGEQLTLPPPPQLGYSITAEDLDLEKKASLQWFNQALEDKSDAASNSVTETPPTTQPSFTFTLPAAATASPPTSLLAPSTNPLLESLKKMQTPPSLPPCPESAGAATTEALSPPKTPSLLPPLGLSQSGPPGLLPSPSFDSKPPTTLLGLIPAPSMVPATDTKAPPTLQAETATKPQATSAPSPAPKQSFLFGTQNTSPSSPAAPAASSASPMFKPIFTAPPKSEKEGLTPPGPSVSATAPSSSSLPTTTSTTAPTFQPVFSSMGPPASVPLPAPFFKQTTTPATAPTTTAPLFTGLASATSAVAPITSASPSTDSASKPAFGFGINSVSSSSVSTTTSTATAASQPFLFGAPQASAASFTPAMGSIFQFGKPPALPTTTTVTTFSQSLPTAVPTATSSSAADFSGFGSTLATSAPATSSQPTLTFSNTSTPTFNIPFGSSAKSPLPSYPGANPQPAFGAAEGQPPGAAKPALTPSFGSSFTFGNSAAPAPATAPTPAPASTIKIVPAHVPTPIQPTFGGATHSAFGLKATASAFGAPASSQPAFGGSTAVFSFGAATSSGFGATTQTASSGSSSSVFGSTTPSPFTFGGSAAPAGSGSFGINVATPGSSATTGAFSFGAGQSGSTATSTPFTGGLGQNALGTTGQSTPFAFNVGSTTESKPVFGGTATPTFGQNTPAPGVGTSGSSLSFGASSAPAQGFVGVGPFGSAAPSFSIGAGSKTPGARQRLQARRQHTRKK
inactive: [1] -0.089 | [2] 0.124 | [3] 0.069 | [8] -0.076 | [10] 0.164 | [19] 0.19 | [11] 0.007 | [12] 0.051 | [20] 0.135 | [14] -0.091

PLXND1 (UniProt Q9Y4D7)
inactive: [2] 0.111 | [3] 0.015 | [15] -0.123 | [7] 0.046 | [9] 0.313 | [19] 0.018 | [16] 0.067 | [17] -0.031 | [18] 0.171
active: [20] -0.461

PYGO2 (UniProt Q9BRQ0)
inactive: [1] 0.01 | [2] -0.019 | [3] 0.032 | [15] 0.131 | [5] -0.031 | [6] -0.121 | [7] -0.011 | [9] -0.026 | [19] -0.038 | [16] 0.067 | [11] 0.014 | [17] -0.046 | [12] 0.078 | [13] -0.076 | [18] 0.032 | [20] -0.046 | [14] -0.022

POLR2F (UniProt U3KPV3)
inactive: [15] -0.059 | [5] 0.177 | [6] -0.182 | [17] 0.012 | [13] 0.109

PRKD3 (UniProt O94806)
active: [11] -0.643
inactive: [1] -0.308 | [2] -0.014 | [3] -0.066 | [4] 0.059 | [5] 0.077 | [6] 0.233 | [7] 0.139 | [8] 0.087 | [9] -0.051 | [10] 0.031 | [19] 0.019 | [16] -0.199 | [12] 0.423 | [13] 0.092 | [18] -0.075 | [20] -0.086 | [14] 0.46

PRIMPOL (UniProt Q96LW4)
inactive: [2] -0.159 | [3] 0.036 | [4] 0.076 | [15] 0.071 | [5] 0.055 | [6] -0.37 | [7] -0.113 | [9] 0.045 | [19] 0.02 | [16] -0.097 | [17] 0.003 | [13] -0.031 | [18] 0.014 | [20] -0.225

PTMA isoform 2 (UniProt P06454)
inactive: [19] -0.053 | [20] -0.02

PPP1R14C (UniProt Q8TAE6)
active: [12] 0.358
inactive: [1] -0.045 | [2] -0.033 | [4] -0.002 | [15] -0.14 | [5] 0.064 | [6] 0.014 | [7] -0.044 | [8] -0.04 | [9] 0.032 | [10] -0.044 | [19] -0.025 | [11] -0.022 | [17] 0.121 | [13] 0.08 | [20] 0.041 | [14] 0.336

PECR (UniProt Q9BY49)
UniProt Q9BY49, sequence (Q9BY49 whole entry, looked up): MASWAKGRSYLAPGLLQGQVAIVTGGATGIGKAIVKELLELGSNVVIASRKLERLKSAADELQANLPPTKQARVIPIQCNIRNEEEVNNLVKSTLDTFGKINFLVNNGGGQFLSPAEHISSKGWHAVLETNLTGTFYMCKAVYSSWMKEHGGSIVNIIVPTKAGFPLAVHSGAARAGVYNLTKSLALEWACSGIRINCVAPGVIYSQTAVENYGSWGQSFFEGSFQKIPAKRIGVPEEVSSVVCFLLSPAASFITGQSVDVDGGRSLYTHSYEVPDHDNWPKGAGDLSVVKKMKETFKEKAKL
inactive: [5] 0.101 | [6] -0.184 | [13] -0.053

PPP2CA (UniProt E7ESG8)
inactive: [7] 0.139 | [9] -0.034

PRRG1 (UniProt O14668)
inactive: [2] -0.032

PPP2R5C isoform 2 (UniProt Q13362)
UniProt Q13362, sequence (Q13362 whole entry, looked up): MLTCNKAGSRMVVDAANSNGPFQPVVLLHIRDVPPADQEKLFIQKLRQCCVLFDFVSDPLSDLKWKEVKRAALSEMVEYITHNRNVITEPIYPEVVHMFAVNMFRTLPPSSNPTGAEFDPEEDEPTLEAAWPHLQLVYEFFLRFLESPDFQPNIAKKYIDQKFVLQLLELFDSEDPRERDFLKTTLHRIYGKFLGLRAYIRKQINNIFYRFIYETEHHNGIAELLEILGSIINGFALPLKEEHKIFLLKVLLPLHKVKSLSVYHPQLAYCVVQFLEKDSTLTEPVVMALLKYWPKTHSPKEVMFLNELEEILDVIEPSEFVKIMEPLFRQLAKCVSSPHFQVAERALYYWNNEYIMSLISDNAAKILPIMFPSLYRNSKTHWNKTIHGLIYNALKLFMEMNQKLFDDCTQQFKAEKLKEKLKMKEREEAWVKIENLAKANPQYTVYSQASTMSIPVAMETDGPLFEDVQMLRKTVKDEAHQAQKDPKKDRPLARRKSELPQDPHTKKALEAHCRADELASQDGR
inactive: [1] -0.004 | [2] 0.044 | [3] -0.028 | [4] -0.024 | [15] 0.001 | [7] 0.058 | [9] -0.062 | [19] 0.151 | [16] 0.234 | [11] -0.021 | [17] -0.064 | [12] 0.026 | [18] -0.043 | [20] 0.103 | [14] -0.005

PHF14 (UniProt O94880)
inactive: [2] 0.01 | [4] -0.012 | [15] 0.02 | [5] -0.014 | [6] 0.1 | [7] 0.044 | [8] -0.069 | [9] -0.042 | [10] 0.199 | [19] -0.049 | [17] 0.024 | [13] -0.117 | [20] -0.013

PUF60 isoform 2 (UniProt Q9UHX1)
UniProt Q9UHX1, sequence (Q9UHX1 whole entry, looked up): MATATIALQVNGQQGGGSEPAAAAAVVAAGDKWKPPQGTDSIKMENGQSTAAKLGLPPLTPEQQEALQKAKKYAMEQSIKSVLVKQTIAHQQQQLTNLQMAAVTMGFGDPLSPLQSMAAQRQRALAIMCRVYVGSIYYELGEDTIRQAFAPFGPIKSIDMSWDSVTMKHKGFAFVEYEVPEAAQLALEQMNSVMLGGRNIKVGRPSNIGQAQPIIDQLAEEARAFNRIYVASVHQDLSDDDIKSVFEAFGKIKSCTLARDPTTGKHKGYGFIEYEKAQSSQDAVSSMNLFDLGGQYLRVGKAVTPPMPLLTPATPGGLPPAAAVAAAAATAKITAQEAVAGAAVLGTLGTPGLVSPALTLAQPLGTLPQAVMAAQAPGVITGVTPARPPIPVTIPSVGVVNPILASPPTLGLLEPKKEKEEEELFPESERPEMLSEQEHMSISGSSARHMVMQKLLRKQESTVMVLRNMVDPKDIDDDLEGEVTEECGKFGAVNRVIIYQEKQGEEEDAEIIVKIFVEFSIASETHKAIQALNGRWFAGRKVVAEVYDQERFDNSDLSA
active: [11] 1.05
inactive: [1] 0.223 | [2] 0.003 | [3] 0.264 | [4] 0.108 | [5] 0.039 | [6] -0.12 | [7] -0.076 | [8] 0.038 | [9] 0.044 | [10] -0.038 | [19] -0.003 | [16] 0.005 | [12] -0.09 | [13] -0.161 | [18] -0.058 | [20] -0.006 | [14] -0.09

PHC1 (UniProt P78364)
UniProt P78364, sequence (P78364 whole entry, looked up): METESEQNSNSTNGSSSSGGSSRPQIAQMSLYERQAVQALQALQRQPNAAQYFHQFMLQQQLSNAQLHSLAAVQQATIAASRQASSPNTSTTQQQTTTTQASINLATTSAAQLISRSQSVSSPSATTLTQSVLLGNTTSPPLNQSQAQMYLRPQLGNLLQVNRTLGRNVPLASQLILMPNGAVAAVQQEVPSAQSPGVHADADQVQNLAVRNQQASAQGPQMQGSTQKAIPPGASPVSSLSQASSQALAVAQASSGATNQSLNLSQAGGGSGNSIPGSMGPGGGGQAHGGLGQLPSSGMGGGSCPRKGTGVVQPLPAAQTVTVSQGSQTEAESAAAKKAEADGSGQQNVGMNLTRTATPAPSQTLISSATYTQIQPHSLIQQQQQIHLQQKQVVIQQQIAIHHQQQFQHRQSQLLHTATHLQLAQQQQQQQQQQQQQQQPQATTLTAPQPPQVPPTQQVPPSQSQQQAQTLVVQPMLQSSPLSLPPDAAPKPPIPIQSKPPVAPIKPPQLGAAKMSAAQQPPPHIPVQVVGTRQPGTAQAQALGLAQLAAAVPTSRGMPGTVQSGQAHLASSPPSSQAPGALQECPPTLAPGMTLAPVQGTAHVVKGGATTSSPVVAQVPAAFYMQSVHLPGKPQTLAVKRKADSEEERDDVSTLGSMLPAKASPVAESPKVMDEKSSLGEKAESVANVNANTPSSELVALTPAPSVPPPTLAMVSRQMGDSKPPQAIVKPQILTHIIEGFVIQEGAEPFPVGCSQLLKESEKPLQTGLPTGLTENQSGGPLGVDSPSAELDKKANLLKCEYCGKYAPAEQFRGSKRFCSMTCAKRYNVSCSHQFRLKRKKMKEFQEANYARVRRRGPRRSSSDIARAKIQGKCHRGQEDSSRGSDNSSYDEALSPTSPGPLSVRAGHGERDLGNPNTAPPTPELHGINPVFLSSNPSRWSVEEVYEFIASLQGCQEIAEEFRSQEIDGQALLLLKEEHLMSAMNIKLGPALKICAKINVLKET
inactive: [4] 0.005 | [15] 0.184 | [5] 0.059 | [6] -0.062 | [7] -0.017 | [9] -0.101 | [19] -0.025 | [16] 0.063 | [17] -0.025 | [13] 0.022 | [18] -0.254 | [20] 0

PREP (UniProt H0Y5Y0)
inactive: [1] 0.082 | [8] 0.03 | [10] -0.029 | [11] -0.304 | [12] 0.113 | [14] -0.153

NA (UniProt Q4G0T1)
UniProt Q4G0T1, sequence (Q4G0T1 whole entry, looked up): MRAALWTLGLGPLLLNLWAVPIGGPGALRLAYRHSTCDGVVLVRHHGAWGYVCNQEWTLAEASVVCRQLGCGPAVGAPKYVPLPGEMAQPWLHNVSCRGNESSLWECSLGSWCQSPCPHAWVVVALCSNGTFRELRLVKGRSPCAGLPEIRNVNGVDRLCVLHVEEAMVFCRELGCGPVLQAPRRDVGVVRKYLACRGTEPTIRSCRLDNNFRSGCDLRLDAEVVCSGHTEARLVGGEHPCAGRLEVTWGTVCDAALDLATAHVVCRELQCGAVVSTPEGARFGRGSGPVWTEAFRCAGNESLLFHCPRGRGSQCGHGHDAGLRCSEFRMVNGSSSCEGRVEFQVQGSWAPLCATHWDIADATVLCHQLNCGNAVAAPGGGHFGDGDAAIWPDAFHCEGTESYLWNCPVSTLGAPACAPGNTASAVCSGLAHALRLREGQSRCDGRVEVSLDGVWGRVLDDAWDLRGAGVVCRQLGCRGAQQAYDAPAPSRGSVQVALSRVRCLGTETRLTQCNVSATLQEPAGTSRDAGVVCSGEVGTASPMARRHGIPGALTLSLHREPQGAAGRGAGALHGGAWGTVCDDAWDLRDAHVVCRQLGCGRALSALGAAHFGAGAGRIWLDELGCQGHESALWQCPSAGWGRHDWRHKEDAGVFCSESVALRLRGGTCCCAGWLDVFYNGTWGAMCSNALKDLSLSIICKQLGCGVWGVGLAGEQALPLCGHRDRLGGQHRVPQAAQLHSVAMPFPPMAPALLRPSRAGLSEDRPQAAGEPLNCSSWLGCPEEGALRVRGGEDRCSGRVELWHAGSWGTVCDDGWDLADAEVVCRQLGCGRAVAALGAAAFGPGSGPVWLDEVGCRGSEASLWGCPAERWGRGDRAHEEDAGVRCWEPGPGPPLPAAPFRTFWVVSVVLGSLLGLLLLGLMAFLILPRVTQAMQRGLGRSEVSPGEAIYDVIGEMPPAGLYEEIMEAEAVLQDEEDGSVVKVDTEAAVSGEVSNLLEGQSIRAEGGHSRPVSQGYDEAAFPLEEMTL
inactive: [1] -0.132 | [2] -0.272 | [3] -0.115 | [15] -0.062 | [16] 0.023 | [11] -0.044 | [17] 0.035 | [12] -0.015 | [18] 0.042 | [14] 0.034

PRADC1 (UniProt Q9BSG0)
UniProt Q9BSG0, sequence (Q9BSG0 whole entry, looked up): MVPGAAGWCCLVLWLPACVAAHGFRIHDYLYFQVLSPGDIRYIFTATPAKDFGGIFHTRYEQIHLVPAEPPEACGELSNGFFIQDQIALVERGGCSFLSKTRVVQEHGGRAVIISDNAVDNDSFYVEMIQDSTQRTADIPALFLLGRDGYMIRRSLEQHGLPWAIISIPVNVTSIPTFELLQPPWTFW
inactive: [1] -0.141 | [2] 0.04 | [3] -0.126 | [15] 0.059 | [7] 0.109 | [8] 0.212 | [9] -0.071 | [10] -0.088 | [19] 0.091 | [16] 0.075 | [11] 0.166 | [17] -0.069 | [12] -0.002 | [18] -0.041 | [20] -0.149 | [14] -0.087
